# Experimental data reported in PMC11062922 (Nature Chemical Biology, 2023).
# Read-outs that look alike come from different tables or passages of the source.
# What was measured:
# Design in all cases: species or system human, MV4-11 + K-562 + COLO205 + SK-N-BE2 + OVCAR-8
# [1] = system: CDC42; conditions: read-out: apparent Kd, compound concentrations: 100 nM and 1000 nM (sheet 'Samples'), n = 1
# [2] = system: CDKL5; conditions: read-out: apparent Kd; compound concentrations: 100 nM and 1000 nM (sheet 'Samples'), CATDS: 0.51116349982272002; n = 1
# [3] = system: CDK6; conditions: read-out: apparent Kd; compound concentrations: 100 nM and 1000 nM (sheet 'Samples'), CATDS: 0.35899533679328099; n = 1
# [4] = system: MAP2K1; conditions: read-out: apparent Kd; compound concentrations: 100 nM and 1000 nM (sheet 'Samples'), CATDS: 0.31550250727948498; n = 1
# [5] = system: CDC42BPG; conditions: read-out: apparent Kd, compound concentrations: 100 nM and 1000 nM (sheet 'Samples'), n = 1
# [6] = system: FLT4; conditions: read-out: apparent Kd; compound concentrations: 100 nM and 1000 nM (sheet 'Samples'), CATDS: 0.57222186491760196; n = 1
# [7] = system: PLK1; conditions: read-out: apparent Kd; compound concentrations: 100 nM and 1000 nM (sheet 'Samples'), CATDS: 0.18184890704530299; n = 1
# [8] = system: RIPK2; conditions: read-out: apparent Kd; compound concentrations: 100 nM and 1000 nM (sheet 'Samples'), CATDS: 0.227728306624736; n = 1
# [9] = system: CDC42BPA; conditions: read-out: apparent Kd; compound concentrations: 100 nM and 1000 nM (sheet 'Samples'), CATDS: 7.0311293069570804E-2; n = 1
# [10] = system: CDC42BPB; conditions: read-out: apparent Kd; compound concentrations: 100 nM and 1000 nM (sheet 'Samples'), CATDS: 0.16933732506395899; n = 1
# [11] = system: LATS1; conditions: read-out: apparent Kd; compound concentrations: 100 nM and 1000 nM (sheet 'Samples'), CATDS: 4.6540265787969097E-2; n = 1
# [12] = system: PKN1; conditions: read-out: apparent Kd; compound concentrations: 100 nM and 1000 nM (sheet 'Samples'), CATDS: 4.7667379026866498E-2; n = 1
# [13] = system: PKN2; conditions: read-out: apparent Kd; compound concentrations: 100 nM and 1000 nM (sheet 'Samples'), CATDS: 4.4394319464929097E-2; n = 1
# [14] = system: PRKACA; conditions: read-out: apparent Kd; compound concentrations: 100 nM and 1000 nM (sheet 'Samples'), CATDS: 0.118024991958308; n = 1
# [15] = system: PRKACB; conditions: read-out: apparent Kd; compound concentrations: 100 nM and 1000 nM (sheet 'Samples'), CATDS: 8.0327411283578495E-2; n = 1
# [16] = system: PRKCA; conditions: read-out: apparent Kd; compound concentrations: 100 nM and 1000 nM (sheet 'Samples'), CATDS: 4.1587552070859297E-2; n = 1
# [17] = system: PRKCD; conditions: read-out: apparent Kd; compound concentrations: 100 nM and 1000 nM (sheet 'Samples'), CATDS: 4.48878810193531E-2; n = 1
# [18] = system: PRKG1; conditions: read-out: apparent Kd; compound concentrations: 100 nM and 1000 nM (sheet 'Samples'), CATDS: 6.8591269035778196E-2; n = 1
# [19] = system: PRKX; conditions: read-out: apparent Kd; compound concentrations: 100 nM and 1000 nM (sheet 'Samples'), CATDS: 6.1188840569936599E-2; n = 1
# [20] = system: ROCK1; conditions: read-out: apparent Kd; compound concentrations: 100 nM and 1000 nM (sheet 'Samples'), CATDS: 0.14218227493934099; n = 1
# [21] = system: ROCK2; conditions: read-out: apparent Kd; compound concentrations: 100 nM and 1000 nM (sheet 'Samples'), CATDS: 0.152164814838194; n = 1
# [22] = system: TP53RK; conditions: read-out: apparent Kd; compound concentrations: 100 nM and 1000 nM (sheet 'Samples'), CATDS: 4.1650793572711099E-2; n = 1
# [23] = system: GAK; conditions: read-out: apparent Kd; compound concentrations: 100 nM and 1000 nM (sheet 'Samples'), CATDS: 0.13668141663723599; n = 1
# [24] = system: MAPK10; conditions: read-out: apparent Kd; compound concentrations: 100 nM and 1000 nM (sheet 'Samples'), CATDS: 0.12548752602980501; n = 1
# [25] = system: MAPK14; conditions: read-out: apparent Kd; compound concentrations: 100 nM and 1000 nM (sheet 'Samples'), CATDS: 0.192952593667473; n = 1
# [26] = system: MAPK9; conditions: read-out: apparent Kd; compound concentrations: 100 nM and 1000 nM (sheet 'Samples'), CATDS: 0.107953199944472; n = 1
# [27] = system: MAPKAPK2; conditions: read-out: apparent Kd; compound concentrations: 100 nM and 1000 nM (sheet 'Samples'), CATDS: 0.17502946768032501; n = 1
# [28] = system: NQO1; conditions: read-out: apparent Kd; compound concentrations: 100 nM and 1000 nM (sheet 'Samples'), CATDS: 8.60735929712554E-2; n = 1
# [29] = system: TNIK; conditions: read-out: apparent Kd, compound concentrations: 100 nM and 1000 nM (sheet 'Samples'), n = 1
# [30] = system: MYLK3; conditions: read-out: apparent Kd; compound concentrations: 100 nM and 1000 nM (sheet 'Samples'), CATDS: 0.26108904226554702; n = 1
# [31] = system: NLK; conditions: read-out: apparent Kd; compound concentrations: 100 nM and 1000 nM (sheet 'Samples'), CATDS: 0.267890772302949; n = 1
compound,measurement,setting,value
COc1ccc(Nc2nccc(N3CCC(NC(=O)Nc4cccc(C(C)=O)c4)C3)n2)cc1 (centres unmarked) [GSK1379731A],potency estimated from few doses,[1]; CATDS: 0.48931368679936299,1580 nM
same,potency estimated from few doses,[2],1450 nM
CCn1c(-c2ccccn2)nc2cnccc21 [SB-736398],potency estimated from few doses,[1]; CATDS: 0.328417840290395,1930 nM
same,potency estimated from few doses,[3],1630 nM
same,potency estimated from few doses,[4],2100 nM
Cc1ccc(NC(=O)c2ccc(Cl)c(Cl)c2)cc1-c1ccc(C(=O)Nc2ccncc2)cc1 [GSK1398460A],potency estimated from few doses,[5]; CATDS: 1,1100 nM
COc1cc2nccc(Nc3ccc(OCc4ccc(NC(C)=O)cc4)cc3)c2cc1OC.Cl [GW440135A],potency estimated from few doses,[5]; CATDS: 0.22924434609497199,1070 nM
same,potency estimated from few doses,[6],185 nM
same,potency estimated from few doses,[7],2130 nM
same,potency estimated from few doses,[8],1090 nM
COc1ccc(-c2nn3ncccc3c2-c2ccnc(Nc3cccc(C(F)(F)F)c3)n2)cc1 [GW827105X],potency estimated from few doses,[5]; CATDS: 1,1920 nM
NCCC(NC(=O)c1cc(Br)c(-c2ccnc3[nH]ccc23)s1)c1ccccc1.NCCC(NC(=O)c1cc(Br)c(-c2ccnc3[nH]ccc23)s1)c1ccccc1.O=C(O)C(F)(F)F.O=C(O)C(F)(F)F (centres unmarked) [GSK1307810A],potency estimated from few doses,[9],227 nM
same,potency estimated from few doses,[10],30.4 nM
same,potency estimated from few doses,[5]; CATDS: 0.24390813090815999,17.2 nM
same,potency estimated from few doses,[11],1110 nM
same,potency estimated from few doses,[12],988 nM
same,potency estimated from few doses,[13],1410 nM
same,potency estimated from few doses,[14],60.2 nM
same,potency estimated from few doses,[15],153 nM
same,potency estimated from few doses,[16],2070 nM
same,potency estimated from few doses,[17],1330 nM
same,potency estimated from few doses,[18],245 nM
same,potency estimated from few doses,[19],360 nM
same,potency estimated from few doses,[20],41.6 nM
same,potency estimated from few doses,[21],36.7 nM
same,potency estimated from few doses,[22],2050 nM
N#Cc1ccc2c(-c3ccnc(NC4CC4)n3)c(-c3ccc(F)cc3)nn2c1 [GW561436X],potency estimated from few doses,[5]; CATDS: 0.104980182660456,1180 nM
same,potency estimated from few doses,[23],650 nM
same,potency estimated from few doses,[24],775 nM
same,potency estimated from few doses,[25],356 nM
same,potency estimated from few doses,[26],1100 nM
same,potency estimated from few doses,[27],417 nM
same,potency estimated from few doses,[28],2220 nM
same,potency estimated from few doses,[29]; CATDS: 0.13491621958450101,667 nM
O=C(Nc1n[nH]c2cc(-c3ccccc3)ccc12)C1CC1 [SB-732941],potency estimated from few doses,[5]; CATDS: 0.214831425335373,2210 nM
same,potency estimated from few doses,[30],1450 nM
same,potency estimated from few doses,[31],1380 nM
same,potency estimated from few doses,[29]; CATDS: 0.264395551516103,1420 nM
